For experiment [1], the target named is Lysosomal acid glucosylceramidase (Homo sapiens) (UniProt P04062). The experiment is described as follows: Glucocerebrosidase-p2 (AID 348; in the data active = potency below about 10 µM; also: potency is read from the fitted curve at half-maximal effect). Particulars: purified GBA, blue fluorogenic substrate, 40 min. In short, it runs like this:
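Normal human glucocerebrosidase (0.2 nM) with blue fluorogenic substrate (80 uM final) in citrate/phosphate pH 5.9 with 10mM sodium taurocholate, 0.01% tween-20; 40 min RT, NaOH/glycine stop; fluorescence Ex 365/Em 440; AC50 from a titration from 0.6 nM upwards.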

Experiment [2] in a line: AP1 Signaling Pathway (AID 357).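 Also: ME-180 reporter cells stimulated with EGF at its EC50 level; % is scaled to controls: 0 for no effect and ±100 for the full control effect.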 Particulars: ME-180 AP-1-bla reporter, EGF-induced, beta-lactamase ratio, 5 h; at 7.69 µM (top of the series) unless noted. In short, it runs like this:
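A ratiometric CCF4 readout (405 nm excitation; 460 and 530 nm emission) quantified AP-1-driven beta-lactamase in ME-180 cells after 5 h with compound and EC50 EGF; AC50 values were derived for activators and inhibitors.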

Experiment [3] deals with Cytochrome P450 1A2 (Homo sapiens) (UniProt P05177). The experiment can be described thus: p450-cyp1a2 (AID 410; calls by dose curve; also: potency is read from the fitted curve at half-maximal effect). The note with it: recombinant CYP1A2, luciferin-ME demethylation, luminescence; series mostly up to 11.4 µM. The essentials: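 20nM CYP1A2, 100uM Luciferin-ME (=Km), 100mM KPO4; cpd 10 min RT; +NADPH regen, 60 min RT; stop/detect 20 min; luminescence. Normalized to furafylline 57 uM = full inhibition.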

A short description of experiment [4]: NFAT Signaling Pathway (AID 444).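 Also: carbachol stimulus at about its EC50 of 1 µM final; % is scaled to controls: 0 for no effect and ±100 for the full control effect.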 Particulars: Jurkat NFAT-bla M1, carbachol, beta-lactamase ratio, 5 h; at 7.69 µM (top of the series) unless noted. The essentials: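 Jurkat cells carrying an NFAT-driven β-lactamase reporter and co-transfected muscarinic M1 receptor were treated with compound plus carbachol (1 uM final, an EC50 level) for 5 h at 37 °C. CCF4 loading followed for 1 h at RT; 460/530 nm ratio gave %activity.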

The nature of experiment [5]: Stat Signaling Pathway (AID 446).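 Also: ME-180 cervical cancer cells given 40 pM IL-6 alongside compound; SIE-controlled beta-lactamase reporter measured as 460/530 nm FRET emission ratio; % is scaled to controls: 0 for no effect and ±100 for the full control effect.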 Particulars: ME-180 (cervical carcinoma) SIE beta-lactamase reporter, IL-6 stimulated, 5 h; at 7.69 µM (top of the series) unless noted. In short, it runs like this:
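FRET read-out (405 nm excitation, 460/530 nm emission) of a beta-lactamase reporter under a STAT-inducible element in ME-180 cervical carcinoma cells. Cells with compound receive 40 pM IL-6 for 5 h. Values are normalised to AC90 stimulation and AC90 JAK-inhibitor controls.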

In experiment [6] the target is Glucocorticoid receptor (Homo sapiens) (UniProt P04150). The experiment can be described thus: GR-GFP Redistribution (AID 450;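 active = compounds whose dose series gives a full or clear partial fitted curve of increased nuclear translocation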; also: potency is read from the fitted curve at half-maximal effect). The note with it: U2OS GR-GFP nuclear translocation, laser cytometry, 2 h.
For experiment [7] the target is unchanged. The experiment can be described thus: GR-EFC Redistribution (AID 451; calls by dose curve; also: potency is read from the fitted curve at half-maximal effect). The note with it: CHO-K1 GR-EFC translocation, beta-gal luminescence, 2 h. In short, it runs like this:
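CHO-K1 cells stably expressing nuclear-localized β-gal enzyme acceptor and GR fused C-terminally to the enzyme donor fragment; ligand-driven nuclear translocation restores β-gal by complementation. Compounds titrated up to 46 uM final, 2 h at 37 °C; luminescence read.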

Experiment [8] concerns the target Mitogen-activated protein kinase 10 (Mus musculus) (UniProt Q61831). The experiment can be described thus: JNK3 AlphaScreen Assay (AID 530).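 Also: kinase came from lysate of stimulated human HepG2 cells; signal reports phosphorylation of biotinylated GST-cJun 1-79 at Ser73 with 10 µM ATP; % is scaled to controls: 0 for no effect and ±100 for the full control effect.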 Particulars: JNK3 lysate, c-Jun phosphorylation; series mostly up to 11.4 µM. The essentials:
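Biotinylated GST-cJun(1-79) served as substrate for JNK3 in HepG2 lysates stimulated with IL-1beta and TNF-alpha. ATP was 10 uM final, pH 7.6. Ser73 phosphorylation was quantified by AlphaScreen (680 nm excitation).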
(In general: In Alpha technology, singlet oxygen from a donor bead excites a nearby acceptor bead.)

In experiment [9] the target is 3',5'-cyclic-AMP phosphodiesterase 4B (Homo sapiens) (UniProt Q07343). The experiment can be described thus: qHTS Assay for Inhibitors of PDE-IV (AID 607; active = well fitted activation curve with a large enough effect in the main read-out, with a control signal flat, not every such curve was filed as active; also: % of control where 0% means no effect). Particulars: HEK293 ACTOne CNG channel cells, membrane potential fluorescence; series mostly up to 22.9 µM. The essentials: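 Cell-based read-out of cAMP via a modified cyclic nucleotide-gated channel and membrane potential dye (535/590 nm) in HEK293 cells expressing PDE4 endogenously. Compounds tested up to 22.9 uM final; 100 uM RO 20-1724 reference.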
A general note: In qHTS, concentration-response curves come from the screen itself.

Experiment [10] deals with Cytochrome P450 2C9 (Homo sapiens) (UniProt P11712). The experiment is described as follows: qHTS Assay for Inhibitors and Substrates of Cytochrome P450 2C9 (AID 883; active = well fitted curve in the direction sought with a large enough effect; an effect the other way counts as inactive or inconclusive; also: nearly all actives have a fitted effect of over 60% in size; also: potency is read from the fitted curve at half-maximal effect). The note with it: recombinant CYP2C9, luciferin-H luminescence, 60 min; series mostly up to 11.4 µM. In short, it runs like this:
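Human CYP2C9 (10nM) hydroxylated Luciferin-H (100uM, at its KM) to luciferin in 25mM KPO4. Compound was preincubated 10 min at 37C, then NADPH regeneration started a 60 min reaction at 37C. Luminescence was read after detection reagent, normalized to 57uM sulphaphenazole.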

Experiment [11] has as its target Cytochrome P450 3A4 (Homo sapiens) (UniProt P08684). The experiment can be described thus: qHTS Assay for Activators of Cytochrome P450 3A4 (AID 885; active = well fitted curve in the direction sought with a large enough effect; an effect the other way counts as inactive or inconclusive; also: nearly all actives have a fitted effect of over 65% in size). The note with it: recombinant CYP3A4, Luciferin-PPXE luminescence, 60 min; series mostly up to 11.4 µM. In short, it runs like this:
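Luminescent readout of luciferin formed from 25 uM Luciferin-PPXE (KM level) by 20 nM CYP3A4 in 200 mM KPO4, with 60 min NADPH-driven reaction at room temperature after 10 min compound exposure. Ketoconazole (57 uM) defined 100% inhibition.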

The target is the same in experiment [12]. The experiment can be described thus: qHTS Assay for Inhibitors and Substrates of Cytochrome P450 3A4 (AID 884; active = well fitted curve in the direction sought with a large enough effect; an effect the other way counts as inactive or inconclusive; also: potency is read from the fitted curve at half-maximal effect; nearly all actives have a fitted effect of over 50% in size). The note with it: recombinant CYP3A4, Luciferin-PPXE luminescence; series mostly up to 57.1 µM. In short, it runs like this: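 Luminescent readout of luciferin produced by CYP3A4 (20 nM) dealkylation of Luciferin-PPXE, 25 uM (its KM). NADPH-driven reaction ran 60 min at RT after 10 min compound preincubation; data scaled to 57 uM ketoconazole as 100% inhibition.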

Experiment [13] addresses Cytochrome P450 2D6 (Homo sapiens) (UniProt P10635). The experiment can be described thus: qHTS Assay for Inhibitors and Substrates of Cytochrome P450 2D6 (AID 891; active = well fitted curve in the direction sought with a large enough effect; an effect the other way counts as inactive or inconclusive;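 also: luciferin methyl ether substrate demethylated by CYP2D6 with NADPH regeneration; % is scaled to controls: 0 for no effect and ±100 for the full control effect; nearly all actives have a fitted effect of over 60% in size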). Particulars: recombinant CYP2D6, luciferin-ME EGE luminescence; series mostly up to 11.4 µM. The essentials:
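Luminescent read-out of luciferin formed by 5 nM human CYP2D6 demethylating 30 uM Luciferin-ME EGE (Km level) over 60 min at room temperature after NADPH regeneration addition. Data normalized to full inhibition by 1.43 uM quinidine.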

The target in experiment [14] is Cytochrome P450 2C19 (Homo sapiens) (UniProt P33261). The experiment can be described thus: qHTS Assay for Inhibitors and Substrates of Cytochrome P450 2C19 (AID 899; active = well fitted curve in the direction sought with a large enough effect; an effect the other way counts as inactive or inconclusive; also: nearly all actives have a fitted effect of over 60% in size; also: potency is read from the fitted curve at half-maximal effect). Particulars: recombinant CYP2C19, luciferin-H EGE luminescence; series mostly up to 11.4 µM. The essentials: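 Human CYP2C19 (5nM) with Luciferin-H EGE at 10uM (its KM) in 50mM KPO4 was preincubated with compound for 10 min at 37C. NADPH regeneration started a 60 min 37C reaction. Luciferin was read by luminescence, normalized to 57uM ketoconazole.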

Unmarked numbers belong to inactive results. Records with an inconclusive call do not appear. Active and inactive are the calls of the source. Unless noted, calls follow the shape of the dose curve; as a rule, active = well fitted curve in either direction with a large enough effect (not every such curve was filed as active); inconclusive = small, poorly fitted or top-dose-only effect, or another doubt; inactive = flat fitted curve, though single readings scatter.

Chain of Cytochrome P450 2C9 (Homo sapiens) (P11712 whole entry, looked up): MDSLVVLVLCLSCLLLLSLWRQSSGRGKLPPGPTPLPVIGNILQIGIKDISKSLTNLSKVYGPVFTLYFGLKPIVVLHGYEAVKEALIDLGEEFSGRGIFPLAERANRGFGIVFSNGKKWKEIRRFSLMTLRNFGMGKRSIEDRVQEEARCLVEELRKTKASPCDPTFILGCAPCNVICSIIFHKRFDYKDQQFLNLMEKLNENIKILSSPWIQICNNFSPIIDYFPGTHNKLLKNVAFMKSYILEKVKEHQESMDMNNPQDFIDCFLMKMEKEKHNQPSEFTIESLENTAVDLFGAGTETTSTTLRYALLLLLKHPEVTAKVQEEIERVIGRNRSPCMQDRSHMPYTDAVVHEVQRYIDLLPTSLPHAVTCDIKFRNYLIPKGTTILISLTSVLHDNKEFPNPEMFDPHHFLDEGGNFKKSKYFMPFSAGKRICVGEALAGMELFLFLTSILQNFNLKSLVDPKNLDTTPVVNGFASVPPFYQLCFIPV
Chain of 3',5'-cyclic-AMP phosphodiesterase 4B (Homo sapiens) (Q07343 whole entry, looked up): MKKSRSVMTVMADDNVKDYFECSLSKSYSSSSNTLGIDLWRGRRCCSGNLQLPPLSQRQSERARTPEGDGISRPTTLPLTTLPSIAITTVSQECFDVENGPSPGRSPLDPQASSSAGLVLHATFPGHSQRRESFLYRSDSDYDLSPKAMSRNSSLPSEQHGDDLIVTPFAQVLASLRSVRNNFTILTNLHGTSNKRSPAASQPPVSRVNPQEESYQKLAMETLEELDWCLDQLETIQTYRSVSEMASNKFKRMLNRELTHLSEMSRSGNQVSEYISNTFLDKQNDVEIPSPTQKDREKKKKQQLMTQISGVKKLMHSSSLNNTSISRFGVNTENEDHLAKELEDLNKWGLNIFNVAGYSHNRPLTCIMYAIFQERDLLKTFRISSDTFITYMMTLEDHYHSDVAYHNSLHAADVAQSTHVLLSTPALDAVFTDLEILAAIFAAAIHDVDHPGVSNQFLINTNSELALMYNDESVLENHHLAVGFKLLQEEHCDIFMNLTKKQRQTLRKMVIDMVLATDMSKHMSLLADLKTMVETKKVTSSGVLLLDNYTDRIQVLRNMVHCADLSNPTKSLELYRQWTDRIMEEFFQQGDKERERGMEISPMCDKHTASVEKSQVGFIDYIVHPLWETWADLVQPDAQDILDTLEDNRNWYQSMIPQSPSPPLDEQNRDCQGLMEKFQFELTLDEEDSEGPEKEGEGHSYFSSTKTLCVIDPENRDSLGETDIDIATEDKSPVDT
Chain of Cytochrome P450 3A4 (Homo sapiens) (P08684 whole entry, looked up): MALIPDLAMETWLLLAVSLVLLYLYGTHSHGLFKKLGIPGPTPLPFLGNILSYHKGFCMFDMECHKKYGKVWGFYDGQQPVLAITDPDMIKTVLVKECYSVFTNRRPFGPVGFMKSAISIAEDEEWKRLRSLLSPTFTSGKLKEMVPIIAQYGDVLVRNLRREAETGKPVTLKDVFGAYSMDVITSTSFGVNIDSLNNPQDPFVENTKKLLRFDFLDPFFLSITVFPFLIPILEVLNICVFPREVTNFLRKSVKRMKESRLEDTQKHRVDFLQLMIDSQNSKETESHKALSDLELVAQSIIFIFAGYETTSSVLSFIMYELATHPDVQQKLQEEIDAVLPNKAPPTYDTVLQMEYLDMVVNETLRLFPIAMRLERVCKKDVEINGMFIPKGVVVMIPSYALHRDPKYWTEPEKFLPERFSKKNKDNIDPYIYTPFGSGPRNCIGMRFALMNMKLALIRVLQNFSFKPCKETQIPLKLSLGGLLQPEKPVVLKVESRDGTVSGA
Chain of Glucocorticoid receptor (Homo sapiens) (P04150 whole entry, looked up): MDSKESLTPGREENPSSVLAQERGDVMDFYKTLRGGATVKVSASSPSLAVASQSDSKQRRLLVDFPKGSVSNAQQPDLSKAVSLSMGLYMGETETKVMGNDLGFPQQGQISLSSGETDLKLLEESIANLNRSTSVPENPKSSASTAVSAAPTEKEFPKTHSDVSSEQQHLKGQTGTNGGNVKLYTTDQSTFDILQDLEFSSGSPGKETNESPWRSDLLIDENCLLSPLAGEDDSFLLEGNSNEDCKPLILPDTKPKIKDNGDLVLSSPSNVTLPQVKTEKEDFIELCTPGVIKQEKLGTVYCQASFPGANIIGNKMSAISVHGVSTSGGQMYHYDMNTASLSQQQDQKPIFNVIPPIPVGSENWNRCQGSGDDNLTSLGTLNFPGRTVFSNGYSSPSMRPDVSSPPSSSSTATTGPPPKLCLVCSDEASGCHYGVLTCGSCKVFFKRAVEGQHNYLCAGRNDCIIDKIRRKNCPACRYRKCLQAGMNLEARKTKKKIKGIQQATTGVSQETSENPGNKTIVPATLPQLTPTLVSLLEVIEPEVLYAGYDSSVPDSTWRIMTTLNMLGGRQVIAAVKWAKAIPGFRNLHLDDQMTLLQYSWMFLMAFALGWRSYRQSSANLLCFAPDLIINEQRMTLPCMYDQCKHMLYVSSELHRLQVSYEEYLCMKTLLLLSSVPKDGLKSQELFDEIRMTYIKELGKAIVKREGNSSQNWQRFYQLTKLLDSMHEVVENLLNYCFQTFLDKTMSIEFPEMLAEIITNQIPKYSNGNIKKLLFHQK
Chain of Cytochrome P450 1A2 (Homo sapiens) (P05177 whole entry, looked up): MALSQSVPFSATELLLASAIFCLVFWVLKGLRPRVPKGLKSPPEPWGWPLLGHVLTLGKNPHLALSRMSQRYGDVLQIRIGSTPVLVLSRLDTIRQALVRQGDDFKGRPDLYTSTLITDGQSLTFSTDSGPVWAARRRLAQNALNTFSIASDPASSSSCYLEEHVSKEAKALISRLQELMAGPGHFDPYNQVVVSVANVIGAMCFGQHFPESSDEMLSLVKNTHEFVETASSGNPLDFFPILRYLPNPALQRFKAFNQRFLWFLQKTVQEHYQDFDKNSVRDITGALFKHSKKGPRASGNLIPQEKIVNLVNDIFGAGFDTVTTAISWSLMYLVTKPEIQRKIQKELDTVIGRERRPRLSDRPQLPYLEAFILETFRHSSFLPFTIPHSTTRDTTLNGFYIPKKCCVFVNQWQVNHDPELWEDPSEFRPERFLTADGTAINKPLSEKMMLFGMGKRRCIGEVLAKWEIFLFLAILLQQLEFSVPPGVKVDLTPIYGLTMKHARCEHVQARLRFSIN
Chain of Lysosomal acid glucosylceramidase (Homo sapiens) (P04062 whole entry, looked up): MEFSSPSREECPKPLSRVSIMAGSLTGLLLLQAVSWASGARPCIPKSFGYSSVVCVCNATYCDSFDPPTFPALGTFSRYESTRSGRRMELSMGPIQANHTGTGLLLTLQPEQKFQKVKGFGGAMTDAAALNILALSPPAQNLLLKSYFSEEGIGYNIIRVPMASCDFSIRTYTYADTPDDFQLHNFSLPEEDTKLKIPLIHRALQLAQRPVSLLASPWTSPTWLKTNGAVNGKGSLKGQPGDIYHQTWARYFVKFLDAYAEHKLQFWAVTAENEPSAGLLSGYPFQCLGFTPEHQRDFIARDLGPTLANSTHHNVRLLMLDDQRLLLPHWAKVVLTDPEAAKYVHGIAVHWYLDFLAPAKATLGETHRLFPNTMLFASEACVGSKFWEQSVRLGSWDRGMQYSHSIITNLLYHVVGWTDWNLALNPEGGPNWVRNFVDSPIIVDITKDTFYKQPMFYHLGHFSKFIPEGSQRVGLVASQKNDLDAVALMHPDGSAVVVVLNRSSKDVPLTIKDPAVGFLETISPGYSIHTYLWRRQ
Chain of Cytochrome P450 2C19 (Homo sapiens) (P33261 whole entry, looked up): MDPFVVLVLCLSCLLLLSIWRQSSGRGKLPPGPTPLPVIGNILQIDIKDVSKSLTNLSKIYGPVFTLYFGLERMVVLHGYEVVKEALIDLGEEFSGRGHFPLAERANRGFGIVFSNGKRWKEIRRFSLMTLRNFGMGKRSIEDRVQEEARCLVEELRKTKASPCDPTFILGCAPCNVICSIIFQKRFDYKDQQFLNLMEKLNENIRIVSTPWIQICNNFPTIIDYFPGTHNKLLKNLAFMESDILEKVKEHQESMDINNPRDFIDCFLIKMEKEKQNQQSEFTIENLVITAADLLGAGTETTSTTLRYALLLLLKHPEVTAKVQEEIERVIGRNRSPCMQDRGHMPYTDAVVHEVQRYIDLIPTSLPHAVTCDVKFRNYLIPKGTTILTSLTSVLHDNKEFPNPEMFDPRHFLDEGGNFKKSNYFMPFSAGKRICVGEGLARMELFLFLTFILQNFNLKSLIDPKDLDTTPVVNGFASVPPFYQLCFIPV
Chain of Cytochrome P450 2D6 (Homo sapiens) (P10635 whole entry, looked up): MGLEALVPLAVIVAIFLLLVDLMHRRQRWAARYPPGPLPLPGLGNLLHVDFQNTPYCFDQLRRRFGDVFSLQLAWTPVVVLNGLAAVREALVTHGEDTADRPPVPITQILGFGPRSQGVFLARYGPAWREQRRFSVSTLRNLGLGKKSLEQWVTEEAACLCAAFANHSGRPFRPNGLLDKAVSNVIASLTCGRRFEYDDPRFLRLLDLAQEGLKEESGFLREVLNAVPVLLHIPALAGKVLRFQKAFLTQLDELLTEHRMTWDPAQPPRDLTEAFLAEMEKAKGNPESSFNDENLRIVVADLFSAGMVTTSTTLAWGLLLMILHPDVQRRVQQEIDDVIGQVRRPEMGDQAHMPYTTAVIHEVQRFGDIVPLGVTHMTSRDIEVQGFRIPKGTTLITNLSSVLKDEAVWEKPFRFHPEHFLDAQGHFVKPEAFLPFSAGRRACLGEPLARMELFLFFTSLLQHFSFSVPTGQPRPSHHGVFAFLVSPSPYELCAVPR

As for `O=C(O)c1c(Cl)c(Cl)c(Cl)c(Cl)c1C(=O)Nc1ccc2cn[nH]c2c1`, the Potency in [1] is more than 11.4 µM; in experiment [3], 0.2 µM (active); in experiment [6] it was more than 46 µM; in experiment [7], more than 9.22 µM; in experiment [10] it was 0.0794 µM (active). Also, the figures for the activity change, negative = inhibition in experiment [2] and in experiment [4] were 1.63% and 4.49%, respectively. Also, in [5], the activity, negative = inhibition is 20.7%. For the same compound, the Potency result in experiment [8], in experiment [9] and in [11] was “inactive” in each case.
With `Nc1nc(SCc2ccccc2[N+](=O)[O-])c2[nH]cnc2n1`, the Potency in [1] was more than 11.4 µM; in experiment [3], 5.01 µM (active); in [6] it was more than 46 µM; in [7] it was more than 9.22 µM; in experiment [12], 3.16 µM (active). The activity change, negative = inhibition was -3.57% in experiment [2] and 14.4% in experiment [4]. Besides, in [5], the activity, negative = inhibition was -8.39%. In addition, the Potency entry in experiment [8] and in [9] was “inactive” each time.
As to `Nc1ncnc2nc[nH]c12.Nc1ncnc2nc[nH]c12.[Cl][Pt]([Cl])([Cl])[Cl]`, the Potency is more than 11.4 µM in experiment [1], more than 46 µM in experiment [6] and more than 9.22 µM in experiment [7]. Besides, the results for the activity change, negative = inhibition in experiment [2], in experiment [3] and in experiment [4] were -1.02%, 13.2% [at 2.29 µM] and 4.22%, respectively. Also, the activity, negative = inhibition in [5] is -3.14%. Moreover, the Potency result in experiment [8], in experiment [9], in experiment [10], in [13] and in experiment [14] was “inactive” each time.
With `COc1cccc2[nH]c(-c3ccccn3)nc12`, the Potency in experiment [1] is more than 11.4 µM; in [3], 0.794 µM (active); in experiment [6], more than 46 µM; in experiment [7], more than 9.22 µM; in experiment [14], 2.51 µM (active). In addition, the results for the activity change, negative = inhibition in [2] and in [4] were -2.26% and 1.67%, respectively. Besides, the activity, negative = inhibition in experiment [5] is 4.98%. The Potency entry in experiment [8], in experiment [9], in [10] and in experiment [11] was “inactive” each time.
Take `N=C(N)S[C@H]1c2ccccc2-c2cc([N+](=O)[O-])ccc21`: the Potency in [1] was more than 11.4 µM; in experiment [3], 0.158 µM (active); in [6] it was more than 46 µM; in experiment [7], more than 9.22 µM; in experiment [12], 5.01 µM (active). Besides, the figures for the activity change, negative = inhibition in experiment [2] and in experiment [4] were -7.27% and -0.855%, respectively. The activity, negative = inhibition in [5] is -2.76%. In addition, the Potency result in [8], in experiment [9] and in experiment [11] was “inactive” throughout.
As for `Cc1c(Cl)cccc1NC(=O)C[C@H]1Sc2ccccc2NC1=O`, the Potency was more than 11.4 µM in experiment [1], more than 46 µM in experiment [6] and more than 9.22 µM in experiment [7]. The results for the activity change, negative = inhibition in [2], in experiment [3] and in experiment [4] were -17.8%, -23.2% [at 2.29 µM] and 7.2%, respectively. In experiment [5], the activity, negative = inhibition is 6.79%. In addition, the Potency entry in experiment [8], in experiment [9], in experiment [10] and in [11] was “inactive” each time.
